Records with an inconclusive call do not appear. Calls of active or inactive are those of the source. How the source made its calls, unless noted: active means hit-call score of the fitted dose curve at least 0.9, where 1 is the maximum; inconclusive means response in the unintended direction; inactive means score below 0.9.
Experiments:
[1] = read-out: Glyceraldehyde-3-phosphate dehydrogenase (Homo sapiens) (UniProt P04406); test: CLD_GAPDH_24hr: CellzDirect (CLD) Gene Expression Assay for Baseline Control (Glyceraldehyde 3-phosphate dehydrogenase) at 24 hours (AID 2283692)
Summary of the method: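 GAPDH baseline-control readout: qNPA chemiluminescent mRNA signal in human primary hepatocytes harvested 24 h after daily dosing, normalised to 0.2% DMSO with positive fitting direction; cytotoxicity annotated by phase-contrast morphology.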

[2] = read-out: alkyl and aryl transferase (GSTA2), GSTA2 (gene 2939); test: CLD_GSTA2_24hr: CellzDirect (CLD) Gene Expression Assay for alkyl and aryl transferase (GSTA2) at 24 hours (AID 2283693)
Summary of the method: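 GSTA2 transcript levels were quantified by quantitative nuclease protection assay in primary human hepatocytes 24 h after daily dosing with fresh solutions at multiple concentrations; 0.2% DMSO vehicle as baseline, cytotoxicity flagged morphologically.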

[3] = read-out: ABC Transporter (ABCB1), ABCB1 (gene 5243); test: CLD_ABCB1_48hr: CellzDirect (CLD) Gene Expression Assay for ABC Transporter (ABCB1) at 48 hours (AID 2283695)
Summary of the method: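 ABCB1 mRNA was measured by quantitative nuclease protection assay (chemiluminescence) 48 h after dosing. Human hepatocyte cultures from two separate donors received fresh dosing solutions daily for two days, with 0.2% DMSO as vehicle. Positive-direction fit against DMSO.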

[4] = read-out: glucuronosyltransferase (UGT1A1), UGT1A1 (gene 54658); test: CLD_UGT1A1_24hr: CellzDirect (CLD) Gene Expression Assay for glucuronosyltransferase (UGT1A1) at 24 hours (AID 2283696)
Summary of the method: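 UGT1A1 transcript induction was measured by quantitative nuclease protection assay (chemiluminescence) in human hepatocyte cultures 24 h after daily fresh dosing, with 0.2% DMSO as vehicle and baseline.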

[5] = read-out: Cytochrome P450 2B6 (Homo sapiens) (UniProt P20813); test: CLD_CYP2B6_48hr: CellzDirect (CLD) Gene Expression Assay for xenobiotic metabolism (CYP2B6) at 48 hours (AID 2283699);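 further: actives raise transcript level above DMSO so potency reflects induction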
Summary of the method: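 CYP2B6 transcript induction, read by quantitative nuclease protection (S1 digestion, chemiluminescent detection) 48 h after dosing, is fitted upward against 0.2% DMSO. Cultured human liver primary cells, two donor preparations, received fresh chemical daily over multiple concentrations.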

[6] = read-out: Cytochrome P450 2C19 (Homo sapiens) (UniProt P33261); test: CLD_CYP2C19_48hr: CellzDirect (CLD) Gene Expression Assay for xenobiotic metabolism (CYP2C19) at 48 hours (AID 2283700);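 further: fitted upward so actives raise CYP2C19 mRNA above the 0.2% DMSO vehicle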
Summary of the method: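 CYP2C19 mRNA induction read by chemiluminescent quantitative nuclease protection assay after 48 h, with fresh compound added daily for two days to cultured human liver hepatocytes. Activity fitted upward against 0.2% DMSO vehicle.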

[7] = read-out: Cytochrome P450 2C9 (Homo sapiens) (UniProt P11712); test: CLD_CYP2C9_48hr: CellzDirect (CLD) Gene Expression Assay for xenobiotic metabolism (CYP2C9) at 48 hours (AID 2283701; active means hit-call score of the fitted dose curve at least 0.9, where 1 is the maximum; inactive means score below 0.9)
Summary of the method: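 mRNA level measured by quantitative nuclease protection (S1 digestion, chemiluminescent detection) in lysates of human primary hepatocytes exposed 48 h with daily re-dosing. Induction fitted positively versus 0.2% DMSO; morphology-based cytotoxicity flagged yes/no.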

[8] = read-out: xenobiotic metabolism (CYP1A2), CYP1A2 (gene 1544); test: CLD_CYP1A2_48hr: CellzDirect (CLD) Gene Expression Assay for xenobiotic metabolism (CYP1A2) at 48 hours (AID 2283703)
Summary of the method: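 Cytotoxicity was flagged yes/no from morphology, while CYP1A2 transcript induction was detected by qNPA chemiluminescence after a 48-hour exposure. Human primary hepatocyte cultures from separate donors received fresh dosing solutions daily over two days, with 0.2% DMSO as vehicle and baseline.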

[9] = read-out: xenobiotic metabolism (CYP1A1), CYP1A1 (gene 1543); test: CLD_CYP1A1_48hr: CellzDirect (CLD) Gene Expression Assay for xenobiotic metabolism (CYP1A1) at 48 hours (AID 2283705)
Summary of the method: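 CYP1A1 transcript measured by quantitative nuclease protection (chemiluminescent) 48 h after two daily treatments of human hepatocyte cultures, versus 0.2% DMSO. Morphology-based cytotoxicity flags accompany data; two donor preparations used.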

[10] = read-out: sulfotransferase (SULT2A), SULT2A1 (gene 6822); test: CLD_SULT2A_48hr: CellzDirect (CLD) Gene Expression Assay for sulfotransferase (SULT2A) at 48 hours (AID 2283710);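 further: hits raise SULT2A1 transcript above the 0.2% DMSO vehicle baseline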
Summary of the method: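 SULT2A1 transcript measured by qNPA chemiluminescence in human primary hepatocyte cultures after 48 h, with fresh dosing solutions on two consecutive days; gain-of-signal fitting against 0.2% DMSO vehicle; cytotoxicity annotated from phase-contrast morphology.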

[11] = read-out: sulfotransferase (SULT2A), SULT2A1 (gene 6822); test: CLD_SULT2A_24hr: CellzDirect (CLD) Gene Expression Assay for sulfotransferase (SULT2A) at 24 hours (AID 2283694)
Summary of the method: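 mRNA is measured by qNPA: probe hybridisation, S1 nuclease digestion, chemiluminescence, in lysates from human primary hepatocytes harvested 24 h after daily dosing. Vehicle was 0.2% DMSO. Phase-contrast microscopy flagged cytotoxicity (yes/no).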

[12] = read-out: ABC Transporter (ABCB11), ABCB11 (gene 8647); test: CLD_ABCB11_48hr: CellzDirect (CLD) Gene Expression Assay for ABC Transporter (ABCB11) at 48 hours (AID 2283697)
Summary of the method: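 Induction of ABCB11 mRNA relative to 0.2% DMSO, measured at 48 h by qNPA chemiluminescence. Cultured human hepatocytes (two donors) received fresh dosing solutions at several concentrations on two consecutive days.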

[13] = read-out: Cytochrome P450 3A4 (Homo sapiens) (UniProt P08684); test: CLD_CYP3A4_48hr: CellzDirect (CLD) Gene Expression Assay for xenobiotic metabolism (CYP3A4) at 48 hours (AID 2283698)
Summary of the method: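 CYP3A4 induction read by qNPA chemiluminescence after 48 h, with fresh dosing solutions on consecutive days, in cultured human hepatocytes (two donors). Vehicle 0.2% DMSO as baseline; microscopy-based cytotoxicity annotated yes/no alongside data.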

[14] = CLD_ACTIN_48hr: CellzDirect (CLD) Gene Expression Assay for Baseline Control (Actin) at 48 hours (AID 2283702)
Summary of the method: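 Background-control actin mRNA read by qNPA chemiluminescence at 48 h. Human hepatocyte cultures from two donors received fresh multi-concentration chemical doses daily for two days; 0.2% DMSO served as vehicle baseline.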

[15] = read-out: Glyceraldehyde-3-phosphate dehydrogenase (Homo sapiens) (UniProt P04406); test: CLD_GAPDH_48hr: CellzDirect (CLD) Gene Expression Assay for Baseline Control (Glyceraldehyde 3-phosphate dehydrogenase) at 48 hours (AID 2283706);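 further: active means higher GAPDH mRNA than DMSO vehicle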
Summary of the method: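 GAPDH baseline-control readout: qNPA chemiluminescent mRNA quantitation in human liver primary cells 48 h after daily dosing on two consecutive days, vehicle 0.2% DMSO; gain of signal fitted against DMSO, cytotoxicity flagged by phase-contrast morphology.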

[16] = read-out: organic anion transporter (SLCO1B1), SLCO1B1 (gene 10599); test: CLD_SLCO1B1_48hr: CellzDirect (CLD) Gene Expression Assay for organic anion transporter (SLCO1B1) at 48 hours (AID 2283707)
Summary of the method: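 SLCO1B1 transcript quantified by qNPA with chemiluminescent readout after 48 h of once-daily chemical exposure. Cultured human primary hepatocytes came from two donors, with 0.2% DMSO vehicle; positive-direction fitting against DMSO, cytotoxicity flagged by morphology.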

[17] = read-out: alkyl and aryl transferase (GSTA2), GSTA2 (gene 2939); test: CLD_GSTA2_48hr: CellzDirect (CLD) Gene Expression Assay for alkyl and aryl transferase (GSTA2) at 48 hours (AID 2283708);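 further: active means mRNA induction above DMSO vehicle baseline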
Summary of the method: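 GSTA2 mRNA quantified by qNPA chemiluminescence in human primary hepatocyte lysates after 48 h of daily fresh chemical dosing. Increases fitted against 0.2% DMSO vehicle baseline; cytotoxicity from morphology annotated yes/no.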

[18] = read-out: Broad substrate specificity ATP-binding cassette transporter ABCG2 (Homo sapiens) (UniProt Q9UNQ0); test: CLD_ABCG2_48hr: CellzDirect (CLD) Gene Expression Assay for ABC Transporter (ABCG2) at 48 hours (AID 2283704)
Summary of the method: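 ABCG2 transcript measured at 48 h by quantitative nuclease protection (chemiluminescent) and fitted for increase relative to 0.2% DMSO. Hepatocyte cultures from separate donors got fresh compound daily over two days; morphology annotated cytotoxicity.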

[19] = read-out: glucuronosyltransferase (UGT1A1), UGT1A1 (gene 54658); test: CLD_UGT1A1_48hr: CellzDirect (CLD) Gene Expression Assay for glucuronosyltransferase (UGT1A1) at 48 hours (AID 2283709);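 further: actives increase expression relative to DMSO so potency refers to induction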
Summary of the method: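 Quantitative nuclease protection assay (chemiluminescent) for UGT1A1 mRNA at 48 h in human hepatocyte cultures from two donors, redosed daily with fresh solutions. Induction fitted relative to 0.2% DMSO; phase-contrast morphology annotated cytotoxicity.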

Measured: AC50

Sequence of Cytochrome P450 3A4 (Homo sapiens) (P08684 whole entry, looked up): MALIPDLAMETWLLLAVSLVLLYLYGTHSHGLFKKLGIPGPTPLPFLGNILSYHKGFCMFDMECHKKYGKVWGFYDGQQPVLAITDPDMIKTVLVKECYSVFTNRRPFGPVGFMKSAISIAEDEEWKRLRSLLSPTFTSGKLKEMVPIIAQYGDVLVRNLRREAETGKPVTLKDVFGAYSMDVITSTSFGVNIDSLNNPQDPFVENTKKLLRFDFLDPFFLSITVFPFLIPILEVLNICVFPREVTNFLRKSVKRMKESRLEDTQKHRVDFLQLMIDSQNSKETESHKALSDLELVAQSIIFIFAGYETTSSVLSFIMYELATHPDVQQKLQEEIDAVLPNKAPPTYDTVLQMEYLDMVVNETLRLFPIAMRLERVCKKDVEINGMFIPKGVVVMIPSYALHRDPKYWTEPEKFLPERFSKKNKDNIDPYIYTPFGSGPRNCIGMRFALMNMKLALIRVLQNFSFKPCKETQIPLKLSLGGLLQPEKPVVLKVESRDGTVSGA
Sequence of Broad substrate specificity ATP-binding cassette transporter ABCG2 (Homo sapiens) (Q9UNQ0 whole entry, looked up): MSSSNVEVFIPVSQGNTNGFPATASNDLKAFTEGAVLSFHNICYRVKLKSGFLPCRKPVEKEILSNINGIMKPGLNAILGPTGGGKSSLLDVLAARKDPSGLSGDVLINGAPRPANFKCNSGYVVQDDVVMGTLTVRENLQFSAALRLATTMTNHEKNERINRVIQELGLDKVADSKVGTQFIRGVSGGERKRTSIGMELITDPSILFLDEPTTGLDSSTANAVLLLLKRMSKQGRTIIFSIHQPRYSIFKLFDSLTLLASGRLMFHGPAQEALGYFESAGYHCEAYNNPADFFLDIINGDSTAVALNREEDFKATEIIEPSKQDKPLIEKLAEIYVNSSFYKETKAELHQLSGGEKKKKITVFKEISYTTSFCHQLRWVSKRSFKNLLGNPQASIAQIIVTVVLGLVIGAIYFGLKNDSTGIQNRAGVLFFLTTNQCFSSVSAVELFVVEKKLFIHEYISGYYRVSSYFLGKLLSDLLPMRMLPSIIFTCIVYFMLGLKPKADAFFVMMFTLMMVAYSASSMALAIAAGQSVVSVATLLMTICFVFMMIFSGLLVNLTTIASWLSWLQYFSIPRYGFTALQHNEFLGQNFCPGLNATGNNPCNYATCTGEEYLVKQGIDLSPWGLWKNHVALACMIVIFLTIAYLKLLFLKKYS
Sequence of Cytochrome P450 2C19 (Homo sapiens) (P33261 whole entry, looked up): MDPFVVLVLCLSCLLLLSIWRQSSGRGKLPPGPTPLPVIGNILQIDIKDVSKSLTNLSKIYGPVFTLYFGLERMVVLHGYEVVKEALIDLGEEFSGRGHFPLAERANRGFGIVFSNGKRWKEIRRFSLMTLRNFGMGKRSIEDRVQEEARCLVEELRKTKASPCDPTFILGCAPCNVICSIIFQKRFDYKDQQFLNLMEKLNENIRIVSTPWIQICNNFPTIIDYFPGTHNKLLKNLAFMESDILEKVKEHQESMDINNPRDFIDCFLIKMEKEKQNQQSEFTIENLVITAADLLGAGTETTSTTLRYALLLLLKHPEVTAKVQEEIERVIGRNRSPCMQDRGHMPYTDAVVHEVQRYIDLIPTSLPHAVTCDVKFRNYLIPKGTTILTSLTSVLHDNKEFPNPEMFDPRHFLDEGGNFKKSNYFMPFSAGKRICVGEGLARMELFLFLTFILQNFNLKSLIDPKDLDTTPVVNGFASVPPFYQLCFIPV
Sequence of Glyceraldehyde-3-phosphate dehydrogenase (Homo sapiens) (P04406 whole entry, looked up): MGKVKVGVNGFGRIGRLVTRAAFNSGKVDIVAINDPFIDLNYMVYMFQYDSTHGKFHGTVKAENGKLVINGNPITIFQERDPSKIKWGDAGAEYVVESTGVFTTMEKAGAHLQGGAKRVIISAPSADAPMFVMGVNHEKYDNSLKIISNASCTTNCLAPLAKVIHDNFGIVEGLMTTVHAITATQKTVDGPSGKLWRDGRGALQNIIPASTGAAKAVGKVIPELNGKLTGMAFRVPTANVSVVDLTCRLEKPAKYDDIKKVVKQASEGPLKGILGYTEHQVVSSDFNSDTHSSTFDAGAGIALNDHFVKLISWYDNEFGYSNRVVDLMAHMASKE

COCC(=O)N(c1c(C)cccc1C)C(C)C(=O)OC (configuration not stated)
inactive: [1] | [2] | [3] | [4] | [6] | [7] | [8] | [9]
active: [5] 3.08 µM | [10] 20 µM

CCCC(=NOCC)C1=C(O)CC(CC(C)SCC)CC1=O (configuration not stated)
active: [13] 20 µM
inactive: [1] | [11] | [3] | [4] | [12] | [5] | [6] | [7] | [14] | [8] | [9] | [15] | [16] | [17] | [10]

C=CCOC(=O)C(C)(C)OC(=O)c1cc(-n2c(=O)cc(C(F)(F)F)n(C)c2=O)ccc1Cl
inactive: [1] | [3] | [4] | [6] | [7] | [14] | [18] | [9] | [15] | [17]
active: [13] 2.79 µM

CC(C)C1(C)N=C(c2ncccc2C(=O)O)NC1=O (configuration not stated)
inactive: [1] | [2] | [3] | [4] | [12] | [13] | [6] | [15] | [16] | [17]

COP(=S)(OC)Oc1ccc([N+](=O)[O-])c(C)c1
active: [13] 0.0472 µM | [8] 3.97 µM | [9] 20 µM | [19] 5.37 µM
inactive: [1] | [2] | [3] | [4] | [18] | [17] | [10]

CC1(C)CON(Cc2ccccc2Cl)C1=O
inactive: [1] | [2] | [3] | [4] | [6] | [7] | [8] | [15] | [19] | [10]
active: [13] 5.13 µM

Cn1c(-c2ccccc2)cc(-c2ccccc2)[n+]1C
inactive: [1] | [2] | [3] | [14] | [18] | [9] | [10]
active: [17] 2.83 µM

CO/N=C(/C1=NOCCO1)c1ccccc1Oc1ncnc(Oc2ccccc2Cl)c1F
inactive: [1] | [2] | [11] | [3] | [12] | [13] | [6] | [7] | [14] | [8] | [18] | [16] | [17] | [10]
active: [9] 32.4 µM

Reference: PubChem BioAssay (EPA / NIEHS)
